Assay results taken from PubChem BioAssay (NCATS).
Values joined by “and” are separate entries in the source; they are usually repeats but may differ in a detail not shown here. Equal values may be shown once. Inconclusive results are not listed. Entries that show only a call come without a potency. Active and inactive are the calls of the source. Calls come from the whole dose curve; as a rule, active = well fitted cell-killing curve with a large enough effect; inconclusive = small, poorly fitted or top-dose-only effect, or effect the other way; inactive = no such curve, though single readings can be large or run the other way.

Assays:
[1] = Viability qHTS for spleen associated tyrosine kinase inhibitor (SYKi) naive MV4-11 cells (AID 1963823); note: nearly all actives have a fitted effect of over 40% in size
How it was run: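 In this viability screen, compounds acted on SYK inhibitor naive MV4-11 cells for three days (72 hr, 37 C). Remaining viable cells were measured by CellTiter-Glo luminescence following a 10 min room-temperature development.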

[2] = Viability qHTS for spleen associated tyrosine kinase inhibitor (SYKi) drug resistant MV4-11 cells (AID 1963824); note: nearly all actives have a fitted effect of over 35% in size
How it was run: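 SYK-inhibitor-resistant MV4-11 AML cells were seeded at 500 per well onto compound and cultured 72 hours (37 °C, 5% CO2). CellTiter-Glo was then added, and after 10 min at room temperature, luminescence gave viability.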
Potency is the fitted concentration of half-maximal effect.

SMILES | Potency [1] | Potency [2]
CN1CCN(Cc2ccc(-c3cnc4[nH]cc(-c5ccc6[nH]ccc6c5)c4c3)cc2)CC1 | 0.082 µM (active) | 0.146 µM (active)
CC(C)(C)S(=O)(=O)c1ccc2nccc(Nc3n[nH]c4ccc(F)cc34)c2c1 | 7.42 µM (active) | 9.34 µM (active)
CC(=O)N[C@H](Cc1ccc(O)cc1)C(=O)N[C@H](CCCN=C(N)N)C(=O)N[C@H](Cc1ccccc1)C(N)=O | inactive | inactive
CC1(C)C=Cc2c(ccc3c2N=C2C(C)(C)[C@@H]4C[C@]56CCCN5C(=O)[C@@]4(C[C@]23O)NC6=O)O1 | inactive | inactive
COc1ccc(OC2OC(CO[C@@H]3O[C@@H](C)[C@H](O)[C@@H](O)[C@H]3O)C(O)C(O)C2O)cc1OC (some centres undefined) | inactive | inactive
O=C(CCc1nnc2n(Cc3ccc(Cl)cc3)c(=O)c3ccccc3n12)NCCC1=CCCCC1 | inactive | inactive
O=C(/C=C/c1ccc(O)c(O)c1)O[C@H]1[C@H](OC2CCCCC2O)O[C@H](CO)[C@@H](O)[C@@H]1O (some centres undefined) | inactive | inactive
C=C1CC2OC(=O)C(=C)C2C(O)/C=C(\C)CCC1O (centres undefined) | 18.4 µM (active) | 13 µM (active)
CC(C)C(C#N)O[C@@H]1O[C@H](CO[C@@H]2OC[C@](O)(CO)[C@H]2O)[C@@H](O)[C@H](O)[C@H]1O (some centres undefined) | inactive | inactive
CN1CCc2cccc3c2[C@H]1Cc1ccc(O)c(O)c1-3 | 5.96 µM (active) | 3.76 µM (active)
CC(C)[C@@H](C)/C=C/[C@@H](C)[C@H]1CC[C@H]2C3=CC=C4C[C@@H](O)CC[C@]4(C)C3=CC[C@]12C | 16.4 µM (active) | 11.6 µM (active)
COC(=O)C1=CO[C@@H](O[C@@H]2O[C@H](CO)[C@@H](O)[C@H](O)[C@H]2O)[C@H]2[C@@H]1CC(OC)O[C@@H]2C (some centres undefined) | inactive | inactive
CCC(C)CC(=O)OC1C(=O)C(CO)=CC(O)C1C(C)C (centres undefined) | 2.59 µM (active) | 2.59 µM (active)
C=C(CCC1=C(C)[C@H]2[C@H](CC3[C@@H]4CC=C5C[C@@H](O)C[C@@H](O)[C@]5(C)C4[C@H](O)C[C@@]32C)O1)CO[C@@H]1O[C@H](CO)[C@@H](O)[C@H](O)[C@H]1O (some centres undefined) | 0.611 µM (active) | 0.485 µM (active)
CC(C)CN(C[C@@H](O)[C@H](Cc1ccccc1)NC(=O)O[C@@H]1CO[C@H]2OCC[C@H]21)S(=O)(=O)c1ccc(N)cc1 | inactive | inactive
OC[C@H]1O[C@@H](n2cnc3c(NCc4ccc(O)cc4)ncnc32)[C@H](O)[C@@H]1O | 1.03 µM (active) | 0.731 µM (active)
CCNc1nc2c(ncn2[C@H]2C[C@H](O)[C@@H](CO)O2)c(=O)[nH]1 | inactive | inactive
C=C1C[C@]23C[C@@]1(O)CC[C@H]2[C@@]12C=C[C@H](O)[C@@](C)(C(=O)O1)[C@H]2[C@@H]3C(=O)O | inactive | inactive
CCCCCCCCCCCCCCCCC(C(=O)O)C(O)(CC(=O)O)C(=O)O (centres undefined) | inactive | inactive
CNS(=O)(=O)c1ccccc1Nc1nc(Nc2ccc(N3CCN(C)CC3)cc2OC)ncc1Cl | 0.0206 µM (active) | 0.0366 µM (active)
CC1(C)C2CC(OC3OC(COC4OCC(O)(CO)C4O)C(O)C(O)C3O)C1(C)CC2O (centres undefined) | inactive | inactive
CC(C)(C)CC(C)(C)c1ccc(OCCOCC[N+](C)(C)Cc2ccccc2)cc1 | 2.37 µM (active) and 1.16 µM (active) | 2.37 µM (active) and 1.46 µM (active)
COc1cc(C)c(C(=O)O[C@@H]2[C@H](O)[C@@H](CO)O[C@H]2n2ccc(=O)[nH]c2=O)c(OC)c1 | inactive | inactive
Cc1[nH]c2ccccc2c1C1=C(NCCc2ccc(F)cc2)C(=O)N(C)C1=O | 16.4 µM (active) | 11.6 µM (active)
CC1(C)OC(=O)CC(O)C2(C)C1CC(=O)C1(C)C2C(O)CC2(C)C(c3ccoc3)OC(=O)C3OC321 (centres undefined) | inactive | inactive
CCN(CC)CCNc1ccc2ncn3c4ccc(O)cc4c(=O)c1c23 | 0.164 µM (active) | 0.291 µM (active)
COc1ccc(/C=C/C(=O)O[C@H]2[C@H](O[C@H]3[C@@H]4C=CO[C@@H](O[C@@H]5O[C@H](CO)[C@@H](O)[C@H](O)[C@H]5O)[C@@H]4[C@@]4(CO)O[C@@H]34)O[C@@H](C)[C@H](O)[C@H]2OC(C)=O)cc1 | inactive | inactive
